Active and inactive are the calls of the source. Unless noted, how the calls were made is not given here.
What was measured:
[1] = resazurin metabolic signal in HepG2 cells – cell-based, resazurin fluorescence, 24 h, PK04 Diversity Set, profiling panel (AID 1172); settings: HepG2 viability, higher = more signal
[2] = budding yeast growth changes without added modifier – OD600, strain BY4716, 24 h, basal condition, primary screen (AID 1173); settings: S. cerevisiae BY4716 growth, OD600, 24 h; higher = more signal, called active from +8 up or from −8 down
[3] = viability profiling in MM1S myeloma cells – cell-based, resazurin fluorescence, basal, 24 h, PK04 Diversity Set, profiling panel (AID 1174); settings: higher = more signal, called active from +8 up or from −8 down;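 further: MM1S multiple myeloma cell line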
[4] = biological target: Dihydroorotate dehydrogenase (quinone), mitochondrial (Plasmodium falciparum (isolate 3D7)) (UniProt Q08210); test: inhibition of P. falciparum DHODH – biochemical, C-terminal His tag, absorbance 600 nm, primary screen (AID 1175); settings: PfDHODH enzyme, DCIP absorbance 600 nm; higher = more signal, called active from +8 up or from −8 down;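 further: recombinant parasite enzyme with a five histidine tag at its C terminus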
Chain of Dihydroorotate dehydrogenase (quinone), mitochondrial (Plasmodium falciparum (isolate 3D7)) (Q08210 whole entry, looked up): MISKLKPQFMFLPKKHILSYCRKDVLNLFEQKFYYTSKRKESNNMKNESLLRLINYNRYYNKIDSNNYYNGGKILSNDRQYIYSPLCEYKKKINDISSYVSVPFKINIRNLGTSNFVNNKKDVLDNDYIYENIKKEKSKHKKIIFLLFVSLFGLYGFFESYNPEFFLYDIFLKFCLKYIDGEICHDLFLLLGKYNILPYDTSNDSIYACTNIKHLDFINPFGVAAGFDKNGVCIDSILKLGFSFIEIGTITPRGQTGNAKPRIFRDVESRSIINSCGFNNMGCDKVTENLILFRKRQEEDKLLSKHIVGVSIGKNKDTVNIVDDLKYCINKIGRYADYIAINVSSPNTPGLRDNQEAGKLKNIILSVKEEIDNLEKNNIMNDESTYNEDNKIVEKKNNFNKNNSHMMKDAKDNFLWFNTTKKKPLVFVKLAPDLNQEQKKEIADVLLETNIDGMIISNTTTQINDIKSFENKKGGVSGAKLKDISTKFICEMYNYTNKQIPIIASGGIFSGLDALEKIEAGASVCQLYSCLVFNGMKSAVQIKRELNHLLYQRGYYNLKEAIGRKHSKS

[5] = inhibition of PAO1 biofilm formation – strain PAO1, LB-PBS medium, absorbance 600 nm, primary screen (AID 1176); settings: P. aeruginosa PAO1 growth/biofilm, A600, 12 h; higher = more signal
[6] = growth modulation of vineyard yeast isolate – strain RM11-1a, OD600, basal, 24 h, primary screen (AID 1177);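 further: cultures grown under basal conditions with no added stressor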; settings: S. cerevisiae RM11-1a growth, OD600, 24 h; higher = more signal, called active from +8 up or from −8 down
[7] = growth of efflux-deficient E. coli DRC39 – strain DRC39, OD650, 24 h, E. coli filamentation inducers, primary screen (AID 1178);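 further: growth measured as culture turbidity by optical density at 650 nm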; settings: E. coli DRC39 acrAB, higher = more signal, called active from +8 up or from −8 down
[8] = growth of efflux-deficient E. coli DRC39 – strain DRC39, OD650, 48 h, E. coli filamentation inducers, primary screen (AID 1179);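 further: screen aims at cell division blockers that make cells filament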; settings: E. coli DRC39 delta-acrAB growth, higher = more signal, called active from +8 up or from −8 down
[9] = viability profiling in RPMI8226 myeloma cells – cell-based, resazurin fluorescence, basal, 24 h, PK04 Diversity Set, profiling panel (AID 1180); settings: higher = more signal;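 further: RPMI8826 multiple myeloma cell line at 5000 cells per well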
[10] = biological target: E3 ubiquitin-protein ligase XIAP (Homo sapiens) (UniProt P98170); test: small molecules binding XIAP protein – biophysical, small-molecule microarray, fluorescence 635 nm, primary screen (AID 1181); settings: higher = more signal;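 further: score merges 667 nm emission and signal to noise over triplicate slides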
Chain of E3 ubiquitin-protein ligase XIAP (Homo sapiens) (P98170 whole entry, looked up, the tested form may be a part): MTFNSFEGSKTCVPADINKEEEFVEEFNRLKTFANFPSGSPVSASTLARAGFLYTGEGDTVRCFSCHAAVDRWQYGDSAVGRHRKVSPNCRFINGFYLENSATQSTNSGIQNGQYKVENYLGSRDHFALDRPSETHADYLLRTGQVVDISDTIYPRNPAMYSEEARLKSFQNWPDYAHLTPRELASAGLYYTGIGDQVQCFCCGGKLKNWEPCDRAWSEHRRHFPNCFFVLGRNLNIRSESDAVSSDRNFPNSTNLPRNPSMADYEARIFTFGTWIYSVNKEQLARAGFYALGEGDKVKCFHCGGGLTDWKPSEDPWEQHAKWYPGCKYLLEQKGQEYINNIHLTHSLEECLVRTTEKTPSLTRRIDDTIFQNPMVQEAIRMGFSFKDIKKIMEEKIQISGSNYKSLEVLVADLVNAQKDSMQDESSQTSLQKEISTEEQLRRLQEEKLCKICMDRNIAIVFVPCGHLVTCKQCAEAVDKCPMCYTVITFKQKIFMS

[11] = tested on: XIP peptide (Xip251-270) binding; test: XIP fragment 251-270 binding compounds – biochemical, small-molecule microarray, fluorescence 635/667 nm, 0.1 µg/mL protein, primary screen (AID 1182); settings: fluorescent protein binding, 635 nm, higher = more signal, called active from +8 up or from −8 down
[12] = tested on: XIP peptide (Xip251-270); test: compounds binding XIP fragment 251-270 – biochemical, small-molecule microarray, fluorescence 635/667 nm, 0.5 µg/mL protein, primary screen (AID 1183); settings: fluorescence 635 nm, higher = more signal
[13] = blood-stage malaria parasite viability loss – strain 3D7, DAPI fluorescence, 100 nL, primary screen (AID 1184);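 further: parasites grown inside human red blood cells in medium with human serum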; settings: P. falciparum 3D7 growth, 3 d, higher = more signal
[14] = biological target: Homeobox protein Hox-A13 (Mus musculus) (UniProt Q62424); test: disruptors of Hoxa13 oligonucleotide interaction – biochemical, fluorescence polarization, labeled oligonucleotide, primary screen (AID 1185); settings: Hoxa13:DNA binding, 15 min, higher = more signal, called active from +8 up or from −8 down
Chain of Homeobox protein Hox-A13 (Mus musculus) (Q62424 whole entry, looked up): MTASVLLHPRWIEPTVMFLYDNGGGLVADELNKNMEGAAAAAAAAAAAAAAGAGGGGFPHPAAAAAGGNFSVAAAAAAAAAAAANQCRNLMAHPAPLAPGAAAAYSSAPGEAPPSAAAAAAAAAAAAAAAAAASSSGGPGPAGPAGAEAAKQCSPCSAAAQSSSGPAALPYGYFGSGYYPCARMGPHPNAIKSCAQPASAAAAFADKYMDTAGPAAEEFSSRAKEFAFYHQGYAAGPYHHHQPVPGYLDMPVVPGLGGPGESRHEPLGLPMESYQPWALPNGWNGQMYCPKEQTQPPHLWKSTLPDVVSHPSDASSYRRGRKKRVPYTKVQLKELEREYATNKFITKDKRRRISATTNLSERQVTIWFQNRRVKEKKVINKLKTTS

| Structure (SMILES) | z-score [1] | z-score [2] | z-score [3] | composite z-score [4] | z-score [5] | z-score [6] | z-score [7] | z-score [8] | z-score [9] | composite z-score [10] | composite z-score [11] | composite z-score [12] | z-score [13] | z-score [14] |
| --- | --- | --- | --- | --- | --- | --- | --- | --- | --- | --- | --- | --- | --- | --- |
| COC(=O)C=CCCc1coc(C=CCNC(=O)OC)n1 | -0.658 | -1.07 (inactive) | 0.0455 (inactive) | 0.979 (inactive) | -0.27 (inactive) | 0.237 (inactive) | -1 (inactive) | -0.542 (inactive) | -0.102 | 0.249 | 0.56 (inactive) | 0.868 | -0.92 | -2.9 (inactive) |
| COC(=O)CC=C[C@@H](C)[C@@H](C=NOCC[C@@H]1C=C[C@H](OC(C)=O)[C@@H](COC(C)=O)O1)NS(=O)(=O)c1ccc(C)cc1 | -0.564 | 0.705 (inactive) | -0.602 (inactive) | 0.33 (inactive) | 0.453 (inactive) | 0.193 (inactive) | 0.336 (inactive) | 0.402 (inactive) | -0.393 | 0.0374 | 0.412 (inactive) | 0.303 | 0.0783 | -5.32 (inactive) |
| COCCNC(=O)OCC1CCCC2(CC(OC(=O)NCc3ccc4c(c3)OCO4)CC(CCC(=O)N[C@@H](C)C(=O)OC)O2)O1 (stereo not given in full) | 0.752 | -0.433 (inactive) | -0.0741 (inactive) | 0.209 (inactive) | -0.282 (inactive) | 0.715 (inactive) | 0.311 (inactive) | -0.49 (inactive) | 0.528 | -0.173 | 0.412 (inactive) | 0.623 | -2 | -6.4 (inactive) |
| COC(=O)[C@H]1[C@@H](O)[C@@]2(O)c3ccccc3O[C@@]2(c2ccccc2)[C@@H]1c1ccccc1 | -0.314 | 0.358 (inactive) | -0.683 (inactive) | 0.154 (inactive) | -0.175 (inactive) | 0.653 (inactive) | -0.306 (inactive) | -0.446 (inactive) | -0.857 | -0.173 | -0.759 (inactive) | -0.028 | -1.87 | -1.51 (inactive) |
| CCc1cc2c(nc1CC)CCN(CCC(C)=NOC[C@H]1O[C@H](c3ccccc3)C=C[C@@H]1Oc1ccc(OC)cc1)C2 | 0.0523 | -1.75 (inactive) | 0.22 (inactive) | -3.81 (inactive) | -0.197 (inactive) | -0.409 (inactive) | -1.58 (inactive) | -1.43 (inactive) | 0.218 | -0.23 | 0.248 (inactive) | 0.431 | -1.63 | -3.13 (inactive) |
| CC(C)=CCCC(C)=CCON=C1C[C@@H](O)[C@@H](O)[C@@H]2[C@@H]3C(=O)N(C4CCCCC4)C(=O)[C@@H]3CC[C@@H]12 | -0.199 | -0.81 (inactive) | -0.454 (inactive) | -0.42 (inactive) | 0.565 (inactive) | -0.709 (inactive) | 0.0915 (inactive) | -0.742 (inactive) | -0.51 | 0.0905 | -0.318 (inactive) | 0.426 | 0.242 | -2.99 (inactive) |
| CCOC(=O)[C@H](CC(C)C)NC(=O)CCC1CC(OC(=O)NCCc2ccc(F)cc2)CC2(CCCC(COC(=O)NCC3CCCCC3)O2)O1 (stereo not given in full) | 1.1 | 0.776 (inactive) | 0.0789 (inactive) | -0.161 (inactive) | 0.201 (inactive) | -0.547 (inactive) | -0.0313 (inactive) | -1.02 (inactive) | 0.738 | -0.153 | -0.0257 (inactive) | 0.437 | -1.9 | -7.04 (inactive) |
| CCOC(=O)[C@H](CC(C)C)NC(=O)CCC1CC(OC(=O)NCc2ccc3c(c2)OCO3)CC2(CCCC(COC(=O)NCc3cccc(C(F)(F)F)c3)O2)O1 (stereo not given in full) | -0.54 | 0.3 (inactive) | 0.639 (inactive) | 0.0645 (inactive) | -0.0691 (inactive) | 0.683 (inactive) | -0.718 (inactive) | -0.0974 (inactive) | 0.328 | -0.148 | 0.319 (inactive) | 0.348 | -2.06 | -1.71 (inactive) |
| CO[C@H]1COC(=O)CC=C[C@H](C)COC(=O)[C@@H](C)NC(=O)CC=C[C@@H]1C | -0.251 | -0.695 (inactive) | 1.31 (inactive) | -0.412 (inactive) | -0.16 (inactive) | -0.652 (inactive) | 0.33 (inactive) | -1.21 (inactive) | 0.961 | 0.0297 | 0.0921 (inactive) | 0.424 | -1.19 | -1.07 (inactive) |
| CCOC(=O)NN=C1C[C@@H](O)[C@@H](O)[C@@H]2[C@@H]3C(=O)N(c4cccc(Oc5ccccc5)c4)C(=O)[C@@H]3CC[C@@H]12 | 0.358 | -0.22 (inactive) | -0.285 (inactive) | -0.108 (inactive) | 0.225 (inactive) | -0.114 (inactive) | -0.347 (inactive) | -1.28 (inactive) | 0.0541 | -0.122 | 0.187 (inactive) | 0.651 | -0.512 | -4.18 (inactive) |
